Source: PubChem BioAssay AID1347076 (National Center for Advancing Translational Sciences (NCATS), 2019)
Among all 400,000 compounds or so, about 13,000 (3.2%) were called active. Inconclusive results (about 18%) are left out. Many of the other results were omitted from the sample, so actives are more common in it than they were. Unmarked numbers belong to inactive results. Calls come from the whole dose curve; as a rule, active = well fitted cell-killing curve with a large enough effect; inconclusive = small, poorly fitted or top-dose-only effect, or effect the other way; inactive = flat fitted curve, though single readings scatter.

Experiment: qHTS assay for MDR1-selective chemotherapeutics: Primary screen using the drug-selected MDR subline cells KB-V1; note: nearly all actives have a fitted effect of over 60% in size
Settings: KB-V1 MDR cells viability, CellTiter-Glo, 72 h; series mostly up to 46.1 µM; activity change, negative = cytotoxicity: at the top concentration
Method in brief: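 KB-V1 MDR subline cells in DMEM (phenol-red free, 10% FBS) exposed to compounds in qHTS concentration series for 72 h at 37 degrees C. Viability read by CellTiter-Glo luminescence; concentration-effect curves fitted after normalization and correction.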
% is set by controls: 0 for no effect and ±100 for the full control effect; potency is the fitted concentration of half-maximal effect.

Row | Compound | activity change, negative = cytotoxicity | Potency
1 | CC(C)Cc1nc(Nc2ccc(S(=O)(=O)N3CCCC3)cc2)c2nnn(Cc3ccccc3)c2n1 |  | 20.6 µM (active)
2 | CCc1ccc(-n2nc(C)c3c(C)cc(=O)n(CC(=O)Nc4ccc(F)cc4C)c32)cc1 | 2.18% | 
3 | c1ccc(-c2nnc(SCc3nc4ccccc4[nH]3)o2)cc1 |  | 20.6 µM (active)
4 | O=C(Nc1cccc2ccccc12)c1[nH]c(-c2ccccc2)c2c1C(=O)N(C1CC1)C2=O | 0.496% | 
5 | COc1ccc(/C=C/c2ccccn2)cc1OC | -2.57% | 
6 | COc1ccc(C)cc1N(CC(=O)N1CCC(C)CC1)S(=O)(=O)c1ccc(C)cc1 | -20% | 
7 | CCCCCCN1CCN(C2CN(Cc3cn(CCCCCC)nn3)S(=O)(=O)C2)CC1 (configuration not stated) | -17.4% | 
8 | Cc1ccc(S(=O)(=O)N2CCOCC2)cc1C(=O)NCc1ccc(F)cc1 | 0.614% | 
9 | CN(C)C(=S)N=c1ssc(=S)n1Cc1ccco1 |  | 4.11 µM (active)
10 | COc1ccc(C(=O)OCC(=O)c2ccc(C)c(S(=O)(=O)N3CCOCC3)c2)cc1OC | -25.9% | 
11 | CCc1cccc(NC(=O)c2cnc(N3CCOCC3)c3ccccc23)c1 | -2.64% | 
12 | CN(c1ccccc1)S(=O)(=O)c1cc(C(=O)OCC(=O)N2CCN(C(=O)c3ccco3)CC2)ccc1Cl | -22.2% | 
13 | Cc1cc(C)cc(OCC(=O)NC(C)c2ccccc2)c1 (configuration not stated) | -3.72% | 
14 | CCN(CC)C(=O)CN(c1cccc(OC)c1)S(=O)(=O)c1ccc(C)cc1 | -18.1% | 
15 | CN(NC(=O)c1ccccc1F)c1nc(C(F)(F)F)nc2ccccc12 | -12% | 
16 | COC(=O)c1c(NC(=O)c2ccc(Cl)c(Cl)c2)sc2c1CCCC2 | 17.4% | 
17 | CCCCC[C@@H]1C=C(C(=O)OCC)[C@H](c2ccccc2)N1S(=O)(=O)c1ccc(C)cc1 | -28.5% | 
18 | NC(CSC(c1ccccc1)(c1ccccc1)c1ccc(-c2ccccc2)cc1)C(=O)O (configuration not stated) | -3.77% | 
19 | Cc1cc(NC(=O)CSc2nnnn2-c2ccc(F)cc2)no1 | 16.9% | 
20 | N=c1c2c3c(sc2ncn1N)CCCCC3 | 9.63% | 
21 | COc1ccc(F)cc1S(=O)(=O)NCC(c1ccc2c(c1)OCO2)N1CCN(C)CC1 (configuration not stated) | 8.77% | 
22 | CCOC(=O)C1CCCN(C(=O)c2ccc(N(C)C)cc2)CC1 (configuration not stated) | -1.52% | 
23 | CC1CCN(c2ccc([N+](=O)[O-])c(SCCO)c2)CC1 | -1.25% | 
24 | COc1cc(C(=O)N(Cc2ccc(N(C)C)cc2)C2CCS(=O)(=O)C2)cc(OC)c1OC (configuration not stated) | 11.3% | 
25 | Cc1cccc(-n2c(SCC(N)=O)nc3c(c2=O)C2(CCCCC2)Cc2ccccc2-3)c1 |  | 18.4 µM (active)
26 | CSCCC(C(=O)NC(C)(C)C)n1c(-c2ccccc2)nc2ccccc21 (configuration not stated) | -25.2% | 

Row | Compound | activity change, negative = cytotoxicity | Potency
27 | COc1ccc(C(=O)Nc2ccccc2C(=O)N2CCN(c3ccccc3)CC2)cc1 | 2.33% | 
28 | Cc1nnc2n1N=C(c1ccccc1)CS2 | 7.55% | 
29 | COc1ccc2[nH]c(C(=O)N3CCN(C)CC3)c(C)c2c1 | 13.6% | 
30 | CCN(CC)CCN(C(=O)c1ccc2c(c1)CCCC2)c1nc2c(OC)cccc2s1 | -19.3% | 
31 | CCN(CCCNC(=O)c1c(C)oc2ncn(CC(C)C)c(=O)c12)Cc1ccccc1 | 2.97% | 
32 | Nc1nc2c(ncn2[C@@H]2O[C@H](CNS(=O)(=O)N3CCc4ccccc4C3)[C@@H](O)[C@H]2O)c(=O)[nH]1 | 1.53% | 
33 | CCC(=O)N1CCc2cc(Br)cc(S(=O)(=O)CCC(=O)NCCc3ccc(OC)c(OC)c3)c21 | 0% | 
34 | C[C@@H]1CN([C@@H](C)CO)C(=O)c2c(c3ccccc3n2C)-c2ccccc2CO[C@H]1CN(C)C(=O)C1CC1 | 2.91% | 
35 | COC(=O)[C@@]1(Cc2ccc(OC)cc2)[C@H]2c3cc(C(=O)N4CCCC4)n(Cc4ccc(OC(F)(F)F)cc4)c3C[C@H]2CN1C(=O)c1ccccc1 |  | 20.6 µM (active)
36 | O=C(NC1CCCC1)C(c1ccccn1)N(C(=O)c1csnn1)C1CCCC1 (configuration not stated) |  | 20.6 µM (active)
37 | CC(C)N1C(=O)c2ccccc2NC(=O)C1C(=O)NCc1cccs1 (configuration not stated) | 7.86% | 
38 | CCOc1ccc(CCN2C(=S)N([C@@H](CC(C)C)CN3CCC[C@@H]3CN3C(=S)NC[C@@H]3Cc3ccc(O)cc3)C[C@@H]2Cc2ccc(O)cc2)cc1 | -23.8% | 
39 | O=C(Nc1cc(Br)ccc1F)c1nc[nH]c1C(=O)NCc1ccccc1 | -9.49% | 
40 | Cc1nn(-c2ccccc2)c(Cl)c1/C=C/C(=O)c1ccc(O)cc1 |  | 20.6 µM (active)
41 | O=C(Nc1cccc(-c2nc3ccccc3o2)c1)c1cccc(Br)c1 | -1.06% | 
42 | CCN1C(=O)[C@H]2[C@@H](c3ccc(C(F)(F)F)cc3)N[C@]3(CCCN(Cc4ccc(Br)cc4)C3=O)[C@H]2C1=O | -9.24% | 
43 | CN(c1cccc(NC(=O)Nc2ccc(Cl)cc2)c1)S(C)(=O)=O | -4.54% | 
44 | COc1ccc(C(C(O)C(=O)c2c[nH]c3ccccc23)N2CCN(c3ccccc3)CC2)cc1 (configuration not stated) | -8.03% | 
45 | CCC1NC(=O)c2cccnc2-n2c1nc1ccc(C)cc1c2=O (configuration not stated) | -15.4% | 
46 | CCc1ccccc1NC(=O)/C(=C/c1ccccc1)c1ccccc1 | -26.7% | 
47 | O=C(NCCOc1ccccc1)c1ccccc1F | -0.571% | 
48 | COc1ccc(C(=O)Nc2c(Cl)cc(Cl)cc2C(=O)N2CCC(C)CC2)cc1 |  | 3.26 µM (active)
49 | COc1ccc(NC(=O)N(C)C[C@H]2Oc3ncc(C#C[C@@H](C)O)cc3C(=O)N([C@H](C)CO)C[C@H]2C)cc1 | -2.19% | 
50 | CCc1nc2c(OCc3cccc(OC)c3)cccn2c1N(C)C(=O)C(C)C | -5.47% | 
51 | Cn1c(=O)n(CCc2ccccc2)c(=O)c2c1nc1n2CCCN1c1ccccc1 | 8.2% | 
52 | CN1C(=O)C(CC(N)=O)N(NC(=O)c2ccc(Cl)cc2)C1=S (configuration not stated) | 1.63% | 

Row | Compound | activity change, negative = cytotoxicity | Potency
53 | CCOC(=O)C1CCCN(S(=O)(=O)c2cc(-c3cc(C)no3)ccc2OC)C1 (configuration not stated) | 4.24% | 
54 | Cc1ccc(C(=O)OCc2nc(N)nc(Nc3ccccc3C)n2)cc1 | 10.4% | 
55 | Cc1ccc(F)c(S(=O)(=O)NC(=O)C2(C)CCN2C(=O)CCc2cccs2)c1 (configuration not stated) | 2.1% | 
56 | CCc1nc2nc(C)cc(Nc3ccc(F)c(Cl)c3)n2n1 | 1.62% | 
57 | CN(C)C(CNC(=O)Cc1ccc([N+](=O)[O-])cc1)c1ccccc1 (configuration not stated) | -10.5% | 
58 | CC(=O)c1ccc(NC(=O)CSc2nc3ccccc3c(=O)n2CCCN2CCOCC2)cc1 | -11.8% | 
59 | Cc1ccc(S(=O)(=O)NCc2csc(C)n2)c(C)c1 | 10.2% | 
60 | O=C(CSc1nnc(-c2ccco2)n1-c1ccccc1)NCCc1ccccc1 | -20.9% | 
61 | CC(=O)c1ccc(NC(=O)c2nc(-c3ccc(C)cc3)n3c2CCCCC3)cc1 |  | 20.6 µM (active)
62 | CCOCCn1ccc2c(OCC(=O)NCc3ccc(C)cc3)cccc2c1=O | -4.93% | 
63 | Cc1c(NC(=S)NCc2ccc(F)cc2)cccc1[N+](=O)[O-] | -18.7% | 
64 | c1ccc(Cn2nnc3c(NCC4CC4)ncnc32)cc1 | -7.11% | 
65 | CNC(=O)c1sc(NCc2ccccc2OC)nc1C | -22.9% | 
66 | Cc1ccc(C(C)(C)C)c(OCCCCN2CCCC2)c1 |  | 20.6 µM (active)
67 | O=C(CSc1ncc(CO)n1Cc1ccc(Cl)cc1)NCc1ccc(F)cc1 | -6.64% | 
68 | COc1ccc(NC(=O)CN2C(=O)NC(C)(c3ccccc3)C2=O)cn1 (configuration not stated) | 19% | 
69 | CC1(C)CC(=O)C2=C(C1)Nc1cc(C(=O)c3ccccc3)ccc1NC2c1ccccn1 (configuration not stated) |  | 20.6 µM (active)
70 | COc1cccc(OCCn2c(-c3ccc(Br)cc3)nc3ccccc3c2=O)c1 | 3.93% | 
71 | CN(C)c1ccc(/C=N/NC(=O)c2ccc(Cn3cc(Br)cn3)o2)cc1 | -5.79% | 
72 | COc1ccc2c(c1)O/C(=C\c1ccccc1O)C2=O | 5.61% | 
73 | COc1ccc(CNC(=O)c2ccc(Br)s2)cc1OC | -18.8% | 
74 | CN(c1ccccc1)c1nc(N)c([N+](=O)[O-])c(NCc2ccco2)n1 |  | 20.6 µM (active)
75 | N#Cc1ccccc1-n1c(N)c(C(=O)N2CCCC2)sc1=S |  | 16.4 µM (active)
76 | COc1cc(CN2CCC(C(N)=O)CC2)ccc1OCc1ccccc1 | 4.51% | 
77 | Cc1cc(Br)cn2c(Cc3cccc(F)c3)c(-c3cccc(Br)c3)nc12 | 12.7% | 
78 | CSc1ncnc2c1ncn2CCCNCC1CCCCC1 | -20.3% | 

Row | Compound | activity change, negative = cytotoxicity | Potency
79 | COCCNc1nc(Nc2ccccc2Cl)c2sc(-c3ccccc3)cc2n1 | 1.9% | 
80 | COc1ccc(-c2nn(-c3ccccc3)cc2C(=O)Nc2nccs2)cc1OC | -9.36% | 
81 | COc1ccc(C(=O)Nc2cccc(NC(=O)c3ccc(OC)cc3OC)n2)c(OC)c1 | -11.6% | 
82 | c1c2c(cc3sc(N4CCCCC4)nc13)OCCO2 |  | 20.6 µM (active)
83 | CCOC(=O)C1C(c2ccc(O)cc2)NC(=O)NC1(O)C(F)(F)F (configuration not stated) | 18% | 
84 | COc1cc(OC)cc(C(=O)N[C@H](C(=O)OCC(=O)NC(C)c2ccccc2)C(C)C)c1 (some centres not stated) |  | 23.1 µM (active)
85 | CCCNC(=O)C[C@@H]1CC[C@@H]2[C@H](COC[C@H](O)CN2C(=O)c2cc(Cl)cc(Cl)c2)O1 | -2.38% | 
86 | Oc1c(CN2CCCC2)cc(COCc2ccccc2)c2cccnc12 |  | 20.6 µM (active)
87 | Cc1cc(C)c2cc(CN(Cc3cccs3)Cc3nnnn3CC3CCCO3)c(=O)[nH]c2c1 (configuration not stated) |  | 16.4 µM (active)
88 | CCc1c(-c2ccc(F)cc2)ncn1Cc1cccc(-c2ccccc2)c1 |  | 23.1 µM (active)
89 | CCN(CC)C(=O)C1=C(C)N(Cc2ccc(F)cc2)C(=O)C(CC(=O)NCc2cccc3ccccc23)C1 (configuration not stated) | -7.48% | 
90 | CCN(CC)C(=O)C1=C(C)N(Cc2ccccc2)C(=O)C(CC(=O)NC(c2ccccc2)c2ccccc2)C1 (configuration not stated) | 5.18% | 
91 | N#CC1(Nc2ccc3c4c(cccc24)CC3)CCCCC1 | 10.3% | 
92 | COc1ccc(NS(=O)(=O)c2cc(C(=O)Nc3ccccc3C(=O)O)ccc2C)cc1 | 17% | 
93 | CNC(=O)c1ccsc1NC(=O)c1ccc(S(=O)(=O)N2CCc3ccccc32)cc1 | 7.33% | 
94 | C=CCNC(=O)c1ccccc1NC(=O)c1ccc(Cl)c(S(=O)(=O)Nc2cccc(C)c2C)c1 |  | 2.91 µM (active)
95 | CC(=O)c1cccc(-c2cnc3c(NC=O)cc(-c4ccccc4Oc4ccccc4)cn23)c1 | -17.7% | 
96 | O=C(NC1CCCCC1)c1cc(C2CC2)on1 | 9.07% | 
97 | COc1ccc(CCCc2nnc(SCc3nc4ccccc4c(=O)[nH]3)n2C)cc1 | -19.7% | 
98 | COc1cccc(CNC(=O)c2nnn(CC(=O)Nc3cc(Cl)ccc3C)c2N)c1 | 2.29% | 
99 | COCCn1c(C)cc(C(=O)CSc2ncnc3sc4c(c23)CCC4)c1C | -0.688% | 
100 | COc1cc(CNCc2ccc3c(c2)OCO3)c([N+](=O)[O-])cc1OC | -21.1% | 
101 | CCCN(CC(=O)NC(=O)NC1CCCCC1)CC(=O)Nc1cc(Cl)ccc1Cl |  | 4.11 µM (active)
102 | Cc1cccc(C(=O)C(O)(c2ccccc2)C2CCCCC2=O)c1 (configuration not stated) | -1.77% | 
